Reference: the OligoGym collection

Each sequence was assayed against STAP2 (assay: pooled miR-30 sensor sort-seq; sequence = guide strand). Conditions: shRNA.
Sequence TAGAAAGCTCTCATAGTAGTGT has a sensor-assay potency score (higher = more potent) of 0.706.
TAGCCTAGCACCTTCTCGTAGT gave a sensor-assay potency score (higher = more potent) of -0.174.
In the case of TTCTCATAGTCAACAGCTGGGC, the sensor-assay potency score (higher = more potent) is reported as -0.883.
Sequence TTGAGCTTCTCCACGTGCTGGA has a sensor-assay potency score (higher = more potent) of 0.441.
With TCTCATAGTAGTGTGAAGGCAG the sensor-assay potency score (higher = more potent) was 0.0304.
Sequence TTCTTCTCTAGAAAGCTCTCAT has a sensor-assay potency score (higher = more potent) of -0.00657.
TTCCACGTAGCCTAGCACCTTC showed a sensor-assay potency score (higher = more potent) of -0.0469.
TACCTTGAACTTGATCTCCTGA gave a sensor-assay potency score (higher = more potent) of 0.355.

What follows are sequences tested against STARD13 in the same assay as above. Conditions: shRNA.
For TATTTCTTCTGTATGACTCGTG, the sensor-assay potency score (higher = more potent) was 0.941.
Sequence TGACCTTTCAGGTCTATCCTGC has a sensor-assay potency score (higher = more potent) of 0.102.
In the case of ATGAACTTTGGAACTGACCATG, the sensor-assay potency score (higher = more potent) is reported as -1.26.
Work on TTGTCATAGATACTGACTCGGC yielded a sensor-assay potency score (higher = more potent) of -0.87.
In the case of TATAACTGAGCGTATTGCGGGA, the sensor-assay potency score (higher = more potent) is reported as -0.462.
Work on TTTGTAGTCGGGAACTTTCATC yielded a sensor-assay potency score (higher = more potent) of -0.697.
For TTGTTCAACGTATTTAGTCGTC, the sensor-assay potency score (higher = more potent) was -0.155.
In the case of TTGAATTTTAGTCACTAGCTGA, the sensor-assay potency score (higher = more potent) is reported as -0.1.
Sequence TAGTCGGGAACTTTCATCCTCT has a sensor-assay potency score (higher = more potent) of 0.0488.
TTGCTGAATACTTTGAGGCAGG was tested, and the sensor-assay potency score (higher = more potent) was -0.948.
TTGTAGTCTGATCAAATCGCAA showed a sensor-assay potency score (higher = more potent) of -1.15.
Sequence TTAGTCGTCTGCAAAGAGGTTC has a sensor-assay potency score (higher = more potent) of -0.341.
